The text below walks through data of PubChem BioAssay (Tox21).

Inconclusive results are not listed. A number with no mark means an inactive call. The source made the active and inactive calls. Calls follow the shape of the dose curve; as a rule, active = well fitted cell-killing curve with a large enough effect in the repeat runs; inconclusive = weak or mixed curves, or effect the other way; inactive = no such curve, though single readings can be large or run the other way.
% is scaled to controls: 0 for no effect and ±100 for the full control effect; potency is read from the fitted curve at half-maximal effect.

This assay in a line: qHTS assay for small molecule activators of the heat shock response signaling pathway - cell viability counter screen (AID 743209). Also: nearly all actives have a fitted effect of over 50% in size. Particulars: HSE-bla HeLa viability, CellTiter-Glo luminescence, 5 h; series mostly up to 62.6 µM; activity change, negative = cytotoxicity: at the top concentration. An excerpt: U.S. Tox21 Program National Center for Advancing Translational Sciences [NCATS] NIH Chemical Genomics Center [NCGC] U.S. Environmental Protection Agency [EPA] National Institutes of Environmental Health Sciences [NIEHS] National Toxicology Program [NTP] U.S. Food and Drug Administration [FDA] Tox21 Assay Overview: Various chemicals, environmental and physiological stress conditions may lead to the activation of heat shock response/ unfolded protein response (HSR/UPR). There are three heat shock transcription factors (HSFs) (HSF-1, -2, and -4) mediating transcriptional regulation of the human HSR. To identify the compounds that activate HSR signaling, HSE-bla HeLa cell line (Invitrogen, Carlsbad, CA, USA) containing a beta-lactamase reporter gene under the control of the heat shock response elements was used to screen Tox21 10K compound library. The cytotoxicity of the Tox21 compound library against the HSE-bla HeLa cell line was tested in parallel by measuring the cell viability using CellTiter-Glo assay (Promega, Madison, WI) in the same wells.
Tox21 Assay Protocol Summary: The CellSensor HSE-bla HeLa cells (Invitrogen, Carlsbad, CA, USA) were dispensed at 1500 cells/6uL/well into 1536-well black wall/clear bottom plates using a Multidrop combi (Thermo Fisher Scientific, Waltham, MA) dispenser. After the assay plates were incubated at 37 C and 5% CO2 overnight, 23 nL of compounds dissolved in DMSO, positive controls or DMSO only was transferred to the assay plate by a Pintool station (Kalypsys, San Diego, CA). The plates were incubated at 37 C for 5 h. After 1 uL of LiveBLAzerTM B/G FRET substrate was added using a Flying Reagent Dispenser (FRD, Beckman Coulter, Indianapolis, IN, USA), the plates were incubated at room temperature for 2.5 h, and fluorescence intensity was measured by an Envision plate reader (PerkinElmer, Shelton, CT). For cell viability readout that measures cytotoxicity, 3 ul/well of CellTiter-Glo reagent was added into the assay plates using a FRD. After 30 min incubation at room temperature, the luminescence intensity in the plates was measured using a ViewLux (PerkinElmer) plate reader.
(Quantitative high-throughput screening tests each substance at several concentrations.)
Take `Nc1ncnc2c1ncn2[C@H]1CC[C@@H](CO)O1`: the “activity change, negative = cytotoxicity” value was 12.3% [at 81.1 µM].
As for `CCC=CC#N`, the “activity change, negative = cytotoxicity” value is -39.6%.
As for `CC1(CN2CCC(n3c(=O)[nH]c4ccccc43)CC2)OCc2ccccc2-n2cccc21` (stereo not given), the “activity change, negative = cytotoxicity” value was -2.93%.
On the same count and under the same terms, next, `Oc1cc2c(cc1O)[C@H]1c3ccc(O)c(O)c3OC[C@@]1(O)C2`: -12.2% [at 81.1 µM]; `C=C(C)C(=O)OCCCCCCCCCCCCC`: -10.4%.
Same read-out and setting: next, `CCCCCCCCCCC(=O)O`: -0.31% [at 81.1 µM]; `C=C(C)C(=O)OCCOCCOC(=O)C(=C)C`: 3.13%; `CN1C(=O)N(c2ccccc2Br)Cc2cnc(Nc3ccc4c(c3)OCC(CO)O4)nc21` (stereo not given): -13.4%.
The same measure, in the same setting: next, `O=C(O)c1ccc(OCCCOc2ccc(C(=O)O)cc2)cc1`: -4.71%.
In the case of `FC(F)(F)c1ccccc1Cl`, the “activity change, negative = cytotoxicity” value was 40.9% [at 81.1 µM].
Regarding `CC(CC1c2ccccc2CCc2ccccc21)CN(C)C` (stereo not given), the “activity change, negative = cytotoxicity” value is -9.4%.
Same read-out and setting: next, `Brc1cc(Br)c(Oc2cc(Br)c(Br)cc2Br)cc1Br`: -8.77%; `C[C@H]1c2cccc(O)c2C(O)=C2C(=O)[C@]3(O)C(O)=C(C(N)=O)C(=O)[C@@H](N(C)C)[C@@H]3[C@@H](O)[C@@H]21`: -0.799%.
The same measure, in the same setting: next, `CC(O)c1ccccc1` (stereo not given): -5.91% [at 81.1 µM]; `CCOc1cccc(-n2cc(C(=O)N3CCN(c4cc(C(=O)O)c5ccccc5c4)CC3)nc2-c2ccc(C)cc2)c1`: -11.3%.
Still for that read-out and setting: next, `C=COCC(C)C`: -0.0635% [at 81.1 µM]; `C1C[C@@H]2[C@H]3CC[C@H](C3)[C@@H]2C1`: -13.2%; `CC(=O)c1cc2ccccc2s1`: -7.75%.
Regarding `COc1ncnc(NS(=O)(=O)c2ccc(N)cc2)c1OC`, the “activity change, negative = cytotoxicity” value was 9.16%.
Same read-out and setting: to `CCCCN(CCN(CCCC)C(=O)N1CCOCC1)C(=O)N1CCOCC1` belongs -25.4%.
The same measure, in the same setting: to `Cc1ccccc1N=C(N)Nc1ccccc1C` belongs 3.69%.
As to `COC(=O)c1nc(Cl)c(Cl)nc1N`, the Potency was 5.31 µM (active).
For the compound `Clc1cc(Cl)nc(Cl)n1`, the “activity change, negative = cytotoxicity” value was -2.64% [at 81.1 µM].
Regarding `O=C1NC(=O)c2cc([N+](=O)[O-])ccc21`, the “activity change, negative = cytotoxicity” value was -0.978% [at 81.1 µM].
As for `C=C1CCC2CC1C2(C)C` (stereo not given), the “activity change, negative = cytotoxicity” value is -14.6%.
Same read-out and setting: to `CN1CCCC(n2nc(Cc3ccc(Cl)cc3)c3ccccc3c2=O)CC1` (stereo not given) belongs 3.09%; to `Brc1cc2ccccc2c2ccccc12`, -4.26% [at 81.1 µM]; to `C/C=C(/C(=C/C)c1ccc(O)cc1)c1ccc(O)cc1`, -26.5%.
With `CO[C@]1(NC(=O)CSC(F)F)C(=O)N2C(C(=O)O)=C(CSc3nnnn3CCO)CO[C@H]21`, the “activity change, negative = cytotoxicity” value was 20.6%.
For `CC(=O)[C@H]1[C@H](C#N)C[C@H]2[C@@H]3CC=C4C[C@@H](O)CC[C@]4(C)[C@H]3CC[C@@]21C`, the “activity change, negative = cytotoxicity” value is 1.95%.
Same read-out and setting: to `O=C1c2ccccc2C(=O)C1c1ccc(Br)cc1` belongs -13.2%; to `CO/N=C(/C(=O)N[C@@H]1C(=O)N2C(C(=O)O)=C(COC(N)=O)CS[C@H]12)c1ccco1`, 15.8%.
Same read-out and setting: to `CC(=O)OCC(=O)NCCCOc1cccc(CN2CCCCC2)c1` belongs -4.94%.
Still for that read-out and setting: to `CCCCCCCC/C=C\CCCCCCCCCCCC(=O)O` belongs 7.72% [at 81.1 µM]; to `C=CCc1ccccc1OCC(O)CNC(C)C` (stereo not given), 9.63%; to `CCCCCC[C@@H](O)C/C=C\CCCCCCCC(=O)OCC(O)CO` (stereo not given in full), 5.88%.
Consider `CC(CO)CO`, for which the “activity change, negative = cytotoxicity” value is 8.06% [at 81.1 µM].
Same read-out and setting: next, `O=C1NCCN1CCO`: 21.9% [at 81.1 µM]; `CC/C=C1/OC(=O)c2ccccc21`: 0.394%.
`C[C@@H](O[C@H]1OCCN(Cc2n[nH]c(=O)[nH]2)[C@H]1c1ccc(F)cc1)c1cc(C(F)(F)F)cc(C(F)(F)F)c1`: the Potency was 29.8 µM (active).
